Active and inactive are the calls of the source. How the source made its calls: active means hit-call score of the fitted dose curve at least 0.9, where 1 is the maximum; inactive means score below 0.9.
Tests used:
[1] = ATG_CRE_CIS: Attagene CIS-FACTORIAL HepG2 Assay for human cAMP Responsive Element (CRE) binding protein 3 (AID 2282926); conditions: HepG2 CRE cis-reporter, Attagene multiplexed mRNA; actives raise or lower the signal
Method in brief: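 Multiplexed transcription-unit reporters transfected into HepG2; 24 h dosing; RT-PCR/capillary electrophoresis fluorescence read-out; bidirectional fit vs DMSO.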

[2] = target: CCAAT/enhancer-binding protein beta (Homo sapiens) (UniProt P17676); assay: ATG_C_EBP_CIS: Attagene CIS-FACTORIAL HepG2 Assay for human CCAAT/Enhancer Binding Protein (C/EBP) beta (AID 2282927); conditions: HepG2 Attagene cis-factorial transcription factor reporter; actives raise or lower the signal
CCAAT/enhancer-binding protein beta (Homo sapiens), sequence (P17676 whole entry, looked up): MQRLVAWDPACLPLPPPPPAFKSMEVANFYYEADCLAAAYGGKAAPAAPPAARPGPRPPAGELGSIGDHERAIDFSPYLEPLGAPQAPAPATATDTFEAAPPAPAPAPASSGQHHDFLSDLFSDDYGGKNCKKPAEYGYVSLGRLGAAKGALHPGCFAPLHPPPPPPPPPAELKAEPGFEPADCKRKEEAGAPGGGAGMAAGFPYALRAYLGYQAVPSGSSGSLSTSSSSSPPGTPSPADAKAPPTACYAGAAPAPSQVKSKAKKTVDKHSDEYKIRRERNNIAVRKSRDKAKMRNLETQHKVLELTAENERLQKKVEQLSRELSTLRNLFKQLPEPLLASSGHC
Method in brief: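 HepG2 transiently transfected with multiplexed reporter units under cis-regulatory promoters reporting endogenous C/EBPb activity. After 24 h exposure, reporter mRNA assayed by RT-PCR, fluorescent labelling, HpaI digestion and capillary electrophoresis; bidirectional fitting versus DMSO.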

[3] = ATG_CMV_CIS: Attagene CIS-FACTORIAL HepG2 Assay for human CMV (Internal Marker) (AID 2282928); conditions: HepG2 CMV promoter reporter, transcription factor profiling; actives raise or lower the signal;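 further: endpoint acts as a background internal control marker rather than a target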
Method in brief: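 Endogenous transcription factor activity read in HepG2 via transfected cis-promoter reporter units. After 24 h dosing, reporter mRNA measured by RT-PCR/capillary electrophoresis; gain or loss of signal fit relative to DMSO.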

[4] = ATG_DR4_LXR_CIS: Attagene CIS-FACTORIAL HepG2 Assay for human Liver X Receptor (LXR), DR4 submotif (AID 2282929); conditions: HepG2 Attagene DR4 cis-reporter, mRNA transcription; actives raise or lower the signal
Method in brief: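 Measures endogenous transcription factor activity via a DR4-driven reporter transcript in human HepG2 cells. Compounds incubated 24 h; mRNA quantified by RT-PCR and capillary electrophoresis, analysed as gain or loss of signal versus DMSO.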

[5] = target: Aryl hydrocarbon receptor (Homo sapiens) (UniProt P35869); assay: ATG_Ahr_CIS: Attagene CIS-FACTORIAL HepG2 Assay for human Aryl Hydrocarbon Receptor (Ahr) (AID 2282930); conditions: HepG2 AhR cis-factorial reporter transcription; actives raise or lower the signal
Aryl hydrocarbon receptor (Homo sapiens), sequence (P35869 whole entry, looked up): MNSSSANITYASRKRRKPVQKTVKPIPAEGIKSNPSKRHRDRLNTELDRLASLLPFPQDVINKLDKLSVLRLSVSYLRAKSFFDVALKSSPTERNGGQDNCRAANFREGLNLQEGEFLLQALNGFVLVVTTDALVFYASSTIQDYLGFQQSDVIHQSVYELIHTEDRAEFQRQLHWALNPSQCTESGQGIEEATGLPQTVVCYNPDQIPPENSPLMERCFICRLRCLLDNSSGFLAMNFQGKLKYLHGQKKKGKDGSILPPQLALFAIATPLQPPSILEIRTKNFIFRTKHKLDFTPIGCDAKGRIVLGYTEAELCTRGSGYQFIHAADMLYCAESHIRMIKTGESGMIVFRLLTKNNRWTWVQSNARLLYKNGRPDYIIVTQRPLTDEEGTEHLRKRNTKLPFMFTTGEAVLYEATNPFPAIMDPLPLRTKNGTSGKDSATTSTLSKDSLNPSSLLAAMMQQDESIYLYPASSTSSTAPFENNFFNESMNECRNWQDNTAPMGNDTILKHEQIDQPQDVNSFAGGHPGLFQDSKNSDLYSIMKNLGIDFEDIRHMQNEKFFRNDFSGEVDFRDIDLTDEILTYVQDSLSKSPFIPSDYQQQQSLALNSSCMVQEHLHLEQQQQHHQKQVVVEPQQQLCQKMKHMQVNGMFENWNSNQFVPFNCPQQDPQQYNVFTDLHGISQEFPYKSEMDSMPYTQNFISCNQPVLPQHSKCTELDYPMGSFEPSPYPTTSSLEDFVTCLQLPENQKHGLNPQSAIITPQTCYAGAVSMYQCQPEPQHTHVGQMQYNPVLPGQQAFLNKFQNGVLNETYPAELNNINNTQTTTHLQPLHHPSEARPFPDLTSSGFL
Method in brief: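 HepG2 cells transiently transfected with cis-element-driven multiplexed reporter units; endogenous AhR activity read as reporter mRNA 24 h after dosing, via RT-PCR, 6-FAM labelling, HpaI digestion and capillary electrophoresis. Bidirectional fit relative to DMSO.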

[6] = ATG_AP_1_CIS: Attagene CIS-FACTORIAL HepG2 Assay for human Activator Protein 1 (AP-1) (AID 2282931); conditions: HepG2 Attagene cis-factorial AP-1 reporter mRNA; actives raise or lower the signal
Method in brief: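 Bidirectional concentration-response fitting against DMSO controls. Underlying signal: reporter mRNA from cis-promoter constructs in transiently transfected HepG2, measured after 24 h by RT-PCR and capillary electrophoresis.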

[7] = ATG_AP_2_CIS: Attagene CIS-FACTORIAL HepG2 Assay for human Activator Protein 2 (AP-2) (AID 2282932); conditions: HepG2 AP-2 cis-reporter, Attagene transcription factor profiling; actives raise or lower the signal
Method in brief: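 HepG2 cells transiently transfected with cis-element reporter units and exposed for 24 h. Reporter mRNA measured by RT-PCR, FAM labelling, HpaI digestion and capillary electrophoresis. Changes in either direction fitted relative to DMSO.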

[8] = ATG_BRE_CIS: Attagene CIS-FACTORIAL HepG2 Assay for human Bone Morphogenetic Protein (BMP) Response Element (BRE) (AID 2282933); conditions: HepG2 BMP response element reporter, Attagene transcription factor profiling; actives raise or lower the signal
Method in brief: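 Multiplexed cis-reporter assay, HepG2, 24 h exposure. mRNA from reporter units quantified via RT-PCR/CE; DMSO baseline; bidirectional curve fit.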

[9] = target: Retinoic acid receptor alpha (Homo sapiens) (UniProt P10276); assay: ATG_DR5_RAR_CIS: Attagene CIS-FACTORIAL HepG2 Assay for human Retinoic Acid Receptor Alpha (RARE), DR5 submotif (AID 2282934); conditions: HepG2 Attagene cis-factorial RARE DR5 reporter, mRNA; actives raise or lower the signal
Retinoic acid receptor alpha (Homo sapiens), sequence (P10276 whole entry, looked up): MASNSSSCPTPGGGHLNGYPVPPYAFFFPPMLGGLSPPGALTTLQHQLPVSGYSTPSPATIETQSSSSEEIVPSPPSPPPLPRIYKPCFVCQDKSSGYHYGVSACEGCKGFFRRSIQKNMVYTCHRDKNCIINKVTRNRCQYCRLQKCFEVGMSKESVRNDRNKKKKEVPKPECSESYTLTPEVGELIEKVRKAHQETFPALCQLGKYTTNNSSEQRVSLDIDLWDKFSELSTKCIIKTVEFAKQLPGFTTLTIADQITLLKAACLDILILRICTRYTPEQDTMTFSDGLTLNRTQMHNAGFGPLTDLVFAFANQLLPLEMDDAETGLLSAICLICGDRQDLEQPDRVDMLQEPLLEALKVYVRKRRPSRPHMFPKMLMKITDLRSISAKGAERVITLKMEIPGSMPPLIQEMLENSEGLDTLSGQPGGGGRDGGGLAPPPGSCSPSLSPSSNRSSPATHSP
Method in brief: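 HepG2 cells transiently transfected with multiplexed reporter units; DR5 cis-element drives reporter through endogenous transcription factors. After 24 h dosing, reporter mRNA quantified by RT-PCR, fluorescent labeling, HpaI digestion and capillary electrophoresis; bidirectional fitting versus DMSO.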

[10] = target: Transcription factor E2F1 (Homo sapiens) (UniProt Q01094); assay: ATG_E2F_CIS: Attagene CIS-FACTORIAL HepG2 Assay for human E2F Transcription Factor 1 (AID 2282935); conditions: HepG2 Attagene cis-reporter, E2F reporter RNA transcripts; actives raise or lower the signal
Transcription factor E2F1 (Homo sapiens), sequence (Q01094 whole entry, looked up): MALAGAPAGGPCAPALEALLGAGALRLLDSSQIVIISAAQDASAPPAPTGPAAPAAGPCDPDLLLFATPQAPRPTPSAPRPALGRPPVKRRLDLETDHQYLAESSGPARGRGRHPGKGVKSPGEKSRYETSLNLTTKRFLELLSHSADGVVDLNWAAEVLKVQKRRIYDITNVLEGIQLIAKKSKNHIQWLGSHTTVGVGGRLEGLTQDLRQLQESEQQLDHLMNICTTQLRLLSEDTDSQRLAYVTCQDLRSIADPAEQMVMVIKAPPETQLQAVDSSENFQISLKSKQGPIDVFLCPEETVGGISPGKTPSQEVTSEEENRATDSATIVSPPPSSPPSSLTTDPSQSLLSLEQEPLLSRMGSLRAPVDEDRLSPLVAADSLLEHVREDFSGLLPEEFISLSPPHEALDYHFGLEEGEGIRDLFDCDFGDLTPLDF
Method in brief: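 Endogenous E2F1 activity read through cis-promoter reporter units transfected into HepG2. After 24 h compound treatment, reporter mRNA measured by RT-PCR, HpaI digestion and capillary electrophoresis. Bidirectional fit versus DMSO.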

[11] = ATG_E_Box_CIS: Attagene CIS-FACTORIAL HepG2 Assay for human Enhancer Box (E-box) (AID 2282936); conditions: HepG2 E-box cis-reporter transcription, actives raise or lower the signal
Method in brief: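 HepG2 cells transiently transfected with multiplexed cis-element reporter units, dosed 24 h; reporter mRNA quantified by RT-PCR, 6-FAM labelling, HpaI digestion and capillary electrophoresis. E-box (USF1) signal fitted bidirectionally vs DMSO.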

[12] = ATG_EGR_CIS: Attagene CIS-FACTORIAL HepG2 Assay for human Early Growth Response 1 (EGR1) (AID 2282938); conditions: HepG2 Attagene CIS-FACTORIAL EGR reporter mRNA; actives raise or lower the signal
Method in brief: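 Cell-based multiplex transcription assay: HepG2 carrying transfected cis-element reporter units, 24 h chemical treatment. Fluorescence from capillary electrophoresis of RT-PCR products gives mRNA levels; fitting is bidirectional relative to DMSO.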

[13] = ATG_M_19_CIS: Attagene CIS-FACTORIAL HepG2 Assay for M19 Transcription Factor (Internal Marker) (AID 2282939); conditions: HepG2 Attagene CIS-FACTORIAL M19 internal marker reporter; actives raise or lower the signal
Method in brief: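 Signals come from fluorescence of labelled reporter-specific PCR fragments resolved by capillary electrophoresis, following 24 h treatment of HepG2 cells transfected with cis-promoter reporter units; activity was fitted in both directions relative to DMSO.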

[14] = ATG_Ets_CIS: Attagene CIS-FACTORIAL HepG2 Assay for human Erythroblast Transformation Specific (ETS) (AID 2282941); conditions: HepG2 ETS cis-reporter transcription, actives raise or lower the signal
Method in brief: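 Steps: transfect HepG2 with multiple reporter units; treat compound 24 h; isolate RNA, DNase-treat, reverse-transcribe; PCR-amplify, label with 6-FAM, digest with HpaI; separate by capillary electrophoresis. Activity fitted both directions versus DMSO.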

[15] = target: Hepatocyte nuclear factor 3-beta (Homo sapiens) (UniProt Q9Y261); assay: ATG_FoxA2_CIS: Attagene CIS-FACTORIAL HepG2 Assay for human Forkhead box A2 (FOXA2) (AID 2282942); conditions: HepG2 cis-reporter transcription factor activity, 24 h; actives raise or lower the signal
Hepatocyte nuclear factor 3-beta (Homo sapiens), sequence (Q9Y261 whole entry, looked up): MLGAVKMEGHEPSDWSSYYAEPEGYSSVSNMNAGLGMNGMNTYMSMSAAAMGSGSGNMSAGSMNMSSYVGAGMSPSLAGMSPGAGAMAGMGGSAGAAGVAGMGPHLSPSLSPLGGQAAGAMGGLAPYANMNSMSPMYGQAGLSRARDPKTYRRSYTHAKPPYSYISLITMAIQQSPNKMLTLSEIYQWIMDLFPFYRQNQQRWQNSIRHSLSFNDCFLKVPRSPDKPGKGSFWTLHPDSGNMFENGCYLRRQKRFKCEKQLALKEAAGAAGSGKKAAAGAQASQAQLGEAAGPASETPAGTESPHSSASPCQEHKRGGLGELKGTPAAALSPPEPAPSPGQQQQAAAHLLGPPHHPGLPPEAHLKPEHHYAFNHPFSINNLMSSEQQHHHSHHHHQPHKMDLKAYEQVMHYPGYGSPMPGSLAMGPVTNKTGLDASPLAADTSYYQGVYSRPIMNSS
Method in brief: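 In transiently transfected human HepG2 cells, promoter-driven reporter mRNA levels after 24 h chemical exposure are determined via RT-PCR with capillary electrophoresis. DMSO serves as baseline for bidirectional fitting.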

[16] = ATG_FoxO_CIS: Attagene CIS-FACTORIAL HepG2 Assay for human Forkhead box O (FoxO) (AID 2282943); conditions: HepG2 Attagene cis-reporter, FoxO element, mRNA; actives raise or lower the signal
Method in brief: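 HepG2 cells transiently transfected with cis-element-driven reporter units report endogenous FoxO activity. After 24 h chemical exposure, reporter mRNA quantified by RT-PCR, fluorescent labeling, HpaI digestion and capillary electrophoresis; bidirectional fit versus DMSO.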

[17] = ATG_GATA_CIS: Attagene CIS-FACTORIAL HepG2 Assay for human GATA Binding Protein (AID 2282944); conditions: HepG2 GATA cis-element reporter, Attagene multiplex mRNA; actives raise or lower the signal
Method in brief: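 After transfecting HepG2 cells with multiple cis-regulated reporter units, chemicals are dosed for 24 h; isolated RNA undergoes RT-PCR and fluorescent labeling before capillary electrophoresis, with activity expressed against DMSO.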

[18] = ATG_GLI_CIS: Attagene CIS-FACTORIAL HepG2 Assay for human Zinc Finger Protein GLI1 (AID 2282945); conditions: HepG2, Attagene cis-factorial reporter mRNA, GLI element; actives raise or lower the signal
Method in brief: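 Transiently transfected HepG2 cells report endogenous transcription factor activity via cis-element-driven reporter units. After 24 h compound exposure, reporter mRNA was measured by RT-PCR with capillary electrophoresis; bidirectional fitting against DMSO baseline.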

[19] = ATG_M_61_CIS: Attagene CIS-FACTORIAL HepG2 Assay for M61 Transcription Factor (Internal Marker) (AID 2282937); conditions: HepG2 Attagene CIS-FACTORIAL M61 internal marker reporter; actives raise or lower the signal
Method in brief: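 Fluorescence from labelled cDNA fragments, separated by capillary electrophoresis, quantifies reporter induction. HepG2 cells bearing transiently transfected cis-promoter MRTUs were incubated with test chemical for 24 h; DMSO defined baseline for gain/loss fitting.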

Measured: AC50

O=C1NC2NC(=O)NC2N1 (stereo unspecified)
not listed: [19]
inactive: all other assays above

Nc1ccc(Cl)c([N+](=O)[O-])c1
not listed: [11] | [19]
inactive: all other assays above

CC(C)(C)c1ccc(C(=O)O)cc1
not listed: [10]
inactive: all other assays above

C#CC(C)(O)CC(C)C (stereo unspecified)
not listed: [12] | [19]
inactive: all other assays above

CCN(CC)C(=O)N(CC)CC
not listed: [15] | [19]
inactive: all other assays above

CCc1ccc(O)c(OC)c1
not listed: [11] | [12]
inactive: all other assays above

Nc1ccccc1[N+](=O)[O-]
not listed: [10]
inactive: all other assays above

COc1ccc(CCC(C)=O)cc1
not listed: [11] | [16]
inactive: all other assays above

CCCCOC(=O)CCCCCCCC(=O)OCCCC
not listed: [11]
inactive: all other assays above

CCCCCCCCCCCCCCN(CCO)CCO
active: [4] 13.8 µM
not listed: [11]
inactive: all other assays above

Cc1cc(C)nc(NS(=O)(=O)c2ccc(N)cc2)n1
not listed: [11] | [15]
inactive: all other assays above

CCCCCCC(C)Nc1ccc(Nc2ccccc2)cc1 (stereo unspecified)
active: [3] 21.8 µM | [4] 44.4 µM | [6] 28.9 µM | [8] 50.5 µM
not listed: [19]
inactive: all other assays above

C=C(C)C(=O)OCCOCCOCCOC(=O)C(=C)C
not listed: [11] | [15]
inactive: all other assays above

CCCCCCC(C)(C)S
not listed: [11]
inactive: all other assays above

CC(=O)O[C@@H]1CC2CCC1(C)C2(C)C (stereo partly specified)
not listed: [11]
inactive: all other assays above

CCCCC1CCC(O)CC1 (stereo unspecified)
not listed: [19]
inactive: all other assays above

From PubChem BioAssay (EPA / NIEHS)
